The values below come from PubChem BioAssay AID687043 (Milwaukee Institute for Drug Discovery, 2013).

Hit rate of the full screen: of about 16,000 compounds, about 250 (1.6%) were called active. The full list was thinned out, with actives kept by preference. Values without a mark were called inactive.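 Rule for the calls: active = inhibition above the average over every tested compound plus 3 SD (cut at about 40% in these data); inactive = the rest.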

The assay has as its system Hepatitis C virus NS3 helicase. The experiment in a line: compounds blocking NS3h DNA binding – biochemical, fluorescence polarization, ChemBridge library, primary screen (AID 687043). The note with it: NS3h Cy5-dT15 DNA binding, at 100 µM, stronger effect = higher value. For orientation: In fluorescence polarisation assays a small probe gives low polarisation when free and higher when bound to something large.
In the case of `CCOc1cc(C=C2C(=O)NC(=O)NC2=O)cc(Br)c1OCCOc1ccccc1C`, the inhibition – broadly, the relative decrease from the control value, in per cent – is 51.3% (active).

On to `COc1cc(C)cc2oc(=O)c3c(c12)CCC3`, for which the inhibition was -2.5%.

`COc1cccc(CN2CCN(Cc3ccccc3OC)CC2)c1`: the inhibition is -10.1%.

For the compound `Nc1ccc(Cc2ccc(N)c(Cl)c2)cc1Cl`, the inhibition was 7.3%.

Take `Cc1ccccc1CN1CCN(C(=O)COc2ccc(Cl)cc2)CC1`: the inhibition was 8.5%.
